# Bioassay records (PubChem BioAssay)
# Only some compounds are listed: those with a hit (about 6.1% of all), similar ones and a draw of the others.
# D1 agonist: human D1 receptor agonism; P21728; HEK293 T-REx D1 cells, calcium flux, agonist mode; activation, % at 2 µM; 1% of 360,000 active; AID 504660; in the data active = activation above about 30%; note: 0% is about no effect
# Target sequence (P21728 whole entry, looked up): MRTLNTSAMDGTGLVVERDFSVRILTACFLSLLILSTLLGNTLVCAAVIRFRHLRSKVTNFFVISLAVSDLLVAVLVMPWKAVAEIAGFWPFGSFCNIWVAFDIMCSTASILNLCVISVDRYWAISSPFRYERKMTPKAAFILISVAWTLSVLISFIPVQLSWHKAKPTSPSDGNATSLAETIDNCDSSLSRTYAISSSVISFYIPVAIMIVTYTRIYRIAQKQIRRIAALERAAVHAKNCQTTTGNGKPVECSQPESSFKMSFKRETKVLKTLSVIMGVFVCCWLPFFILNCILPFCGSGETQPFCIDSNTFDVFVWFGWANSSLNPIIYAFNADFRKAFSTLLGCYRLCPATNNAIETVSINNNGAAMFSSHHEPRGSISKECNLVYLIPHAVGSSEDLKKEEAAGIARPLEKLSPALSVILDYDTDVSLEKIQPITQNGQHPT
#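 Inducible HEK293 T-REx D1 cells, force-coupled to calcium signalling, were plated at 4000 cells/well with tetracycline and held overnight at 30 C. After no-wash calcium dye loading, compound-evoked calcium rise over 180 s flagged agonists.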
# DRD3 antagonist: D3 dopamine receptor (human) antagonism; 2.5% of 360,000 active; AID 652054; max response, negative = inhibition, %; P35462; D3R cells, DiscoveRx beta-arrestin luminescence, antagonist mode; hits give low values; in the data active = max response below about -50%; inconclusive = no clear call, values can overlap the other calls; note: % is set by controls: 0 for no effect and ±100 for the full control effect
#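 Cells plated overnight at 1500 cells/well, then exposed to library compounds with dopamine controls for 90 minutes at 37 degrees C. DiscoveRx reagent added for 30–60 minutes at room temperature; luminescence read, quantitative HTS format.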
# DRD3 agonist: D3 dopamine receptor (human) agonism; D3R DiscoveRx beta-arrestin cells, luminescence, 90 min; max activation, %; 0.58% of 410,000 active; AID 652048; in the data active = max activation above about 30%; note: 0% is about no effect
#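 Agonist-mode cell screen: cells plated at 1500/well and incubated overnight at 37 °C, then exposed to library compounds for 90 min at 37 °C. Detection reagent was added for 30–60 min at room temperature, and luminescence was read.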
# D1 antagonist: blocks dopamine activation of the human D1 receptor; HEK293 TREx D1 cells, calcium flux, dopamine EC80; hits give low values; activity change, negative = inhibition, % at 10 µM; 3.2% of 360,000 active; AID 504652; in the data active = activity change below about -30%; note: % is set by controls: 0 for no effect and ±100 for the full control effect
#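 Using tetracycline-induced force-coupled D1 Hek293 cells and a calcium dye, signals were followed for 180 s after compound, then for 180 s after EC80 dopamine, to detect inhibitors.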
# D1 PAM: enhances dopamine response at the human D1 receptor; P21728; HEK293 TREx D1 cells, calcium flux, dopamine EC20 potentiation; 0.036% of 360,000 active; AID 504651; potentiation, % at 10 µM; in the data active = potentiation above about 30%; note: 0% is about no effect
# An asterisk follows results filed as active; ? = inconclusive; . = no result shown; ! = a repeat was not active.
SMILES,D1 agonist,DRD3 antagonist,DRD3 agonist,D1 antagonist,D1 PAM
COc1ccc(NC(=O)CN(C)CC(=O)Nc2ccc3c(c2)CCC3)cc1,1,3,-1,0,9
CN(C)S(=O)(=O)c1cccc(NC(=O)CCCSc2ccccc2)c1,10,0,-5,-23,-17
Cc1nnc(SC(C)C(=O)Nc2nccs2)s1 (configuration not stated),3,-4,-1,-33*,-5
CCN(C(=O)CSc1nc2n[nH]c(C)c2c(=N)n1-c1cccc(OC)c1)c1cccc(C)c1,0,.,3,-20,-3
CCOC(=O)c1sc(NC(=O)Nc2ccc(Cl)cc2)cc1C,29,12,5,-58*,-10
COc1cccc(CNS(=O)(=O)c2cc3[nH]c(=O)c(=O)[nH]c3cc2C)c1,2,.,5,1,7
COc1cc2c(N3CCN(C(=O)Nc4ccc(OC(C)C)cc4)CC3)ncnc2cc1OCCCN1CCCCC1,.,.,-23,.,.
CCOc1ccc2c(c1)nc(C)n2C,1,6,-19,-47*,-8
O=C(O)c1cc2cc(F)ccc2[nH]1,44*!,11,12,4,0
COc1ccc(C)cc1NC(=O)c1ccccc1NS(=O)(=O)c1ccc(Cl)s1,24,1,-4,-31*,-4
COc1ccc2nc(Sc3c([N+](=O)[O-])nc(C)n3Cc3ccccc3)[nH]c2c1,0,-75*,-10,7,6
Cc1ccc(-c2cn3cccnc3n2)cc1NC(=O)Cc1ccccc1,1,.,-17,-73*,0
Nc1c(C(=O)NCc2ccccc2)nnn1Cc1ccccc1,9,-13,-5,4,.
Cc1c(C(=O)NN2CCCCC2)nn(-c2ccc(Cl)cc2Cl)c1-c1ccc(Cl)cc1,.,.,-22,.,.
OC(CN1CCN(c2ccccc2)CC1)c1ccc2c(c1)CCN2 (configuration not stated),2,-28,44*,4,-2
COc1ccc(CNCc2ccc3c(c2)n(C)c(=O)n3C)cc1,3,.,-16,3,0
COc1ccccc1/C=C\C=N\n1c(-c2ccc(Cl)cc2)n[nH]c1=S,-1,-51*,-19,8,0
Cc1nc(-c2ccc([S+](=O)([O-])N3CCN([S+](=O)([O-])c4c(F)cccc4F)CC3)s2)cs1,1,.,.,15,-8
COc1cc2[nH]c(=O)n(Cc3ccc(C(=O)N4CCN(c5cc(Cl)ccc5C)CC4)cc3)c(=O)c2cc1OC,1,.,-16,-3,0
Cc1ccc2nc(-c3cccs3)c(Nc3c(C)cccc3C)n2c1,10,.,-13,22,3
COc1ccc(CCNC(=O)Cn2cc(S(=O)(=O)Cc3ccccc3F)c3ccccc32)cc1OC,1,.,2,1,0
Cc1nn(Cc2ccccc2)c(C)c1CCC(=O)O,0,28,1,-83*,-6
COc1ccccc1N1CCN(Cc2ccc(Br)o2)CC1,1,-81*,-11,-11,-6
Cc1ccc(C)c(N2CCN(CCCNC(=O)Cn3cc4c(n3)CCC(C)C4)CC2)c1 (configuration not stated),48*,-60*,-11,-2,-6
COc1cccc(C2=NS(=O)(=O)N(C)C(C(=O)Nc3ccccc3SC)=C2)c1,5,.,-10,4,-1
SMILES,D1 agonist,DRD3 antagonist,DRD3 agonist,D1 antagonist,D1 PAM
COc1cccc(OC)c1OCCCCN1CCC(Cc2ccccc2)CC1,6,-75*,-21,.,-11
Oc1ccc(Br)cc1/C=N/N1CCCCC1,1,-12,-11,6,6
Cc1ccc(C(=O)CC(=O)c2cc(Cl)ccc2O)cc1,-1,-9,3,.,1
Cc1cccc(N2CCN(CCNC(=O)Nc3ccc(Cl)cc3)CC2)c1C,30*,.,10,-33*,-3
CCNC(=S)NC1CC2CCC(C1)N2Cc1ccccc1 (configuration not stated),3,-76*,-32,4,-3
COc1ccc(OCCCC(=O)OC(C)C(=O)Nc2cccc(C(C)=O)c2)cc1 (configuration not stated),10,-18,-10,0,4
COc1ccc(OC)c(NC(=O)c2ccc(CN3CCc4ccccc4C3)cc2)c1,1,-109*,-13,-1,-2
CC1CN(c2ccc([N+](=O)[O-])c(NCCOc3ccc(Cl)cc3)c2)CC(C)N1 (configuration not stated),39*,-21,-5,-9,-5
COc1ccc(CCC(=O)NCc2nc3cccnc3n2Cc2ccccc2)cc1,0,.,4,5,-3
COc1ccccc1C(=O)Nc1cccc(C(=O)OCc2cc(=O)n3ccsc3n2)c1,0,.,-5,4,1
CCOc1ccccc1N1CCN(Cc2ccco2)CC1,5,-24,-38,13,-2
NS(=O)(=O)c1ccc(NC(=O)/C=C/c2cccc(Cl)c2)cc1,1,5,1,-9,-2
COc1ccc(NC(=O)C2CCN(S(=O)(=O)c3cccc(-c4noc(C)n4)c3)CC2)cc1OC,0,.,-9,2,-1
Cc1cccc(NC(=O)CN2C(=O)N/C(=C/c3ccc(C)s3)C2=O)c1,53*,18,5,-7,-5
CCOC(=O)c1ccccc1NC(=O)CN(c1ccccc1OCC)S(C)(=O)=O,2,5,3,16,2
CN(C)S(=O)(=O)c1cccc(NC(=O)CSc2nncn2C)c1,1,5,1,6,-3
COc1ccc(CNC(=O)c2ccc3c(c2)N(Cc2ccc(C)cc2)CCS3)cc1,0,.,-8,2,-1
COc1ccc(C2=NO[C@@H]3C(=O)N(c4ccc5c(c4)OCCO5)C(=O)[C@H]23)cc1OC,9,-17,-8,-9,-5
CCOc1cc(CNCCO)cc(Br)c1OCc1ccccc1Cl,68*,6,0,24,-3
CSCCC(NC(=O)c1ccc(Cl)cc1)C(=O)OCC(=O)c1ccc[nH]1 (configuration not stated),1,0,0,-35*,-4
O=C(/C=C/c1ccccc1Cl)N1CCN(c2ncccn2)CC1,3,9,3,-31*,-2
CC/C(=C(\c1ccc(O)cc1)c1ccc(OCCN(C)C)cc1)c1ccccc1,15,-7,-50,9,-2
COc1cc(Cn2c(=O)oc3ccc(C)cc32)ccc1OC(C)C,11,14,2,-33*,-12
COc1ccc(S(=O)(=O)NCc2ccc3c(c2)CCN3C(=O)c2ccc(C)cc2)cc1Cl,5,.,-8,6,-5
